Results reported in PubChem BioAssay (NCI).
The panel holds about 79,000 compounds, 15% with a hit somewhere; the sample as a whole holds those more often. Unmarked numbers belong to inactive results. The source made the active and inactive calls. Rule as the data show it: active = growth inhibition above about 70%; inactive = the rest.

Tests used:
[1] = NCI Yeast Anticancer Drug Screen. Data for the rad50 strain (AID 155);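 also: 0% = growth of vehicle-only cultures of the same strain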; settings: S. cerevisiae rad50 strain growth inhibition, stronger effect = higher value
In short: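 A DNA repair-deficient yeast mutant serves as the test organism; compound-induced growth inhibition is calculated against vehicle-treated cells.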

[2] = NCI Yeast Anticancer Drug Screen. Data for the mec2-1 strain (AID 157); settings: S. cerevisiae mec2-1 strain, stronger effect = higher value
In short: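 Compounds were applied to mec2-1 yeast cells. Their growth was then compared with that of vehicle-treated cultures to give growth inhibition.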

[3] = NCI Yeast Anticancer Drug Screen. Data for the sgs1 mgt1 strain (AID 161);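 also: 0% = growth of cultures given vehicle only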; settings: S. cerevisiae sgs1 mgt1 strain, stronger effect = higher value
In short: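 Yeast cells carrying a defined DNA-repair defect were exposed to test compounds. Growth inhibition was measured relative to vehicle-treated controls.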

[4] = NCI Yeast Anticancer Drug Screen. Data for the cln2 rad14 strain (AID 165);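 also: 0% = growth equal to vehicle treated cultures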; settings: S. cerevisiae cln2 rad14 strain, stronger effect = higher value
In short: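 Strain: cln2 rad14 yeast, altered in cell cycle control and DNA damage repair. Read-out: growth inhibition vs vehicle.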

[5] = NCI Yeast Anticancer Drug Screen. Data for the bub3 strain (AID 167); settings: S. cerevisiae bub3 mutant strain, stronger effect = higher value
In short: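 Inhibition values come from growth of compound-treated mutant yeast normalised to vehicle-treated controls.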

[6] = NCI Yeast Anticancer Drug Screen. Data for the mlh1 rad18 strain (AID 175); settings: S. cerevisiae mlh1 rad18 strain growth inhibition, stronger effect = higher value
In short: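 A repair-deficient yeast strain is exposed to test compound, and growth is scored relative to vehicle-treated controls.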

[7] = at 5.0 µM (retest, dose inferred, filed as 0.5)
[8] = at 50.0 µM (retest, dose inferred, filed as 5.0)

Row | Structure (SMILES) | growth inhibition [1, 7] | growth inhibition [1, 8] | growth inhibition ([1]; at 50.0 µM) | growth inhibition [2, 7] | growth inhibition [2, 8] | growth inhibition ([2]; at 50.0 µM) | growth inhibition [3, 7] | growth inhibition [3, 8] | growth inhibition ([3]; at 50.0 µM) | growth inhibition [4, 7] | growth inhibition [4, 8] | growth inhibition ([4]; at 50.0 µM) | growth inhibition [5, 7] | growth inhibition [5, 8] | growth inhibition ([5]; at 50.0 µM) | growth inhibition [6, 7] | growth inhibition [6, 8] | growth inhibition ([6]; at 50.0 µM)
1 | CN=S(=O)(OCCCCCCCCCOS(=O)(=NC)c1ccc(C)cc1)c1ccc(C)cc1 (centres undefined) | 17% | 12% | 42.5% | 14% | 6% | 70% (active) | 16% | 15% | 19.7% | 29% | -1% | -5.85% | 20% | 20% | -35.3% | 18% | 11% | -80.8%
2 | Cc1cc(C(=O)O)c(C)c2c1sc1ccccc12 | 6% | 87% (active) | 76.8% (active) | 3% | 79% (active) | 27.2% | 12% | 82% (active) | 62.8% | -64% | 81% (active) | 42% | -11% | -14% | 51.1% | 0% | 81% (active) | 81.2% (active)
3 | CN(C)CCCSc1c2ccccc2nc2cc(NCC(=O)Nc3ccccc3-c3ccccc3NC(=O)CNc3ccc4c(SCCCN(C)C)c5ccccc5nc4c3)ccc12 | 53% | 98% (active) | 90.6% (active) | 38% | 99% (active) | 92.5% (active) | 32% | 98% (active) | 93.3% (active) | 30% | 63% | 78.3% (active) | 39% | 98% (active) | 91.5% (active) | 41% | 98% (active) | 90.7% (active)
4 | O=C(O)Cc1ccc2ccccc2c1-c1ccccc1 | -1% | 93% (active) | 86.7% (active) | -11% | 93% (active) | 91.8% (active) | 2% | -19% | 85% (active) | -3% | 98% (active) | 95% (active) | -11% | 92% (active) | 94.7% (active) | -20% | 94% (active) | 90.2% (active)
5 | Nc1ccc(S(=O)(=O)NCc2nccs2)cc1 | -5% | 81% (active) | 17.9% | 14% | 58% | 50% | 2% | 53% | 28.4% | -7% | 60% | 47.4% | 37% | 80% (active) | 31.7% | 11% | 87% (active) | 70.5% (active)
6 | CCOC(=O)C(=Cn1c(=S)[nH]c2ccc([N+](=O)[O-])cc21)C(=O)OCC | 33% | 53% | -36.2% | 17% | 22% | -35.2% | 33% | 41% | 0.75% | 20% | 25% | 13.9% | 26% | 29% | -37.2% | 33% | 46% | -40.2%
7 | O=C(O)c1ccccc1-c1ccccc1C(=O)Nc1ccc2c(c1)Cc1cc(F)ccc1-2 | 22% | 97% (active) | 94.1% (active) | -3% | 97% (active) | 97.5% (active) | -8% | 95% (active) | 97.9% (active) | -19% | 96% (active) | 96.8% (active) | -27% | 92% (active) | 97.8% (active) | -2% | 97% (active) | 97.2% (active)
8 | CCOC(=O)c1csc(=S)[nH]1 | 2% | 83% (active) | 76.8% (active) | 2% | 32% | 80.2% (active) | -16% | 95% (active) | 74.5% (active) | 5% | 46% | -12.1% | -6% | 86% (active) | 47% | 15% | 96% (active) | 35.9%
9 | Cc1c(CCCl)c(N=[N+]=[N-])n2c(nc3ccccc32)c1C#N | 31% | 46% | 83.8% (active) | 27% | 45% | 71.2% (active) | 23% | 51% | 56.6% | 20% | 34% | 63.4% | 23% | 57% | 78.2% (active) | 28% | 48% | 56.5%
10 | CCOC(=O)C(=N\Nc1ccccc1C)/C(C)=N\NC(N)=S | -9% | 37% | 73.5% (active) | 7% | 55% | 48.5% | 15% | 71% (active) | 75.2% (active) | -13% | 20% | 81.1% (active) | 5% | 30% | 73.6% (active) | 18% | 68% | 80.3% (active)
11 | CCCCCCC(O)CCOC(C)=O (centres undefined) | -3% | -3% | -19.4% | 4% | 0% | -13.2% | 1% | -3% | -2.15% | 2% | -11% | -14.8% | 4% | 1% | 33.1% | -3% | 4% | -1.6%
12 | Oc1ccc(C(=C(Br)c2ccccc2)c2ccc(O)cc2)cc1 | 98% (active) | 98% (active) | 87.7% (active) | 99% (active) | 99% (active) | 91.5% (active) | 99% (active) | 99% (active) | 85.1% (active) | 99% (active) | 99% (active) | 89.5% (active) | 99% (active) | 99% (active) | 89.3% (active) | 99% (active) | 99% (active) | 85.3% (active)
13 | C/C(=N/NC(N)=S)C(C)C | 11% | 37% | 14.3% | 2% | 2% | -9.9% | 2% | 3% | -11.1% | 4% | -5% | 37.6% | 1% | -3% | 17.4% | 2% | -2% | 4.8%
14 | COc1ccc(C(=O)C(C(c2ccccc2)N2CCc3ccccc3C2)N2CCc3ccccc3C2)cc1 (centres undefined) | 3% | 22% | 27.4% | -2% | 2% | 15.2% | 0% | -6% | 12.2% | 2% | -27% | 26.9% | -3% | 4% | 78.3% (active) | -1% | 6% | 27.6%
15 | CCCCCCCCCCCCCCNC(=O)CCC(NC(=O)c1ccc(N(C)Cc2cnc3nc(N)nc(N)c3n2)cc1)C(=O)NCCCCCCCCCCCCCC (centres undefined) | 28% | 94% (active) | 64.9% | 22% | 96% (active) | 84.7% (active) | 19% | 93% (active) | 86.3% (active) | 3% | 77% (active) | 45.1% | 24% | 93% (active) | 68.7% | 24% | 91% (active) | 20.8%
16 | O=C(CC(=O)c1cc(Cl)ccc1O)c1cccnc1 | 2% | 95% (active) | 68% | 2% | 49% | 17.9% | 1% | 91% (active) | 49.9% | 7% | 49% | -21.1% | 4% | 94% (active) | -16.1% | 2% | 99% (active) | 47%
17 | O=C(CCl)Nc1cc(Cl)ccc1Cl | 2% | 23% | 37.5% | -20% | 26% | 30.8% | 6% | 30% | 43.4% | 5% | 20% | 18.1% | 10% | 83% (active) | 84.6% (active) | 2% | 18% | 4.8%
18 | Nc1ccc(Cl)c2c1C(=O)c1ccccc1C2=O | 40% | 19% | 98.8% (active) | 13% | 7% | 56.8% | 0% | 41% | 89.2% (active) | -4% | 3% | 46.6% | 0% | 30% | 34.1% | 13% | 12% | 89.3% (active)
